About 8,800 targets were measured; listed, in parts, are those with a hit and a random draw of the rest. About 0.5% of all pairs of compound and target were hits.
Legend:
Test in all cases: log2 fold change, soluble protein after heating vs DMSO (PISA); higher = thermal stabilisation; K562 lysate, 10 uM; active = over 0.2 and 3.5 SD of the protein, either way, in both replicates (recomputed)
[1] = compound: C1=CC=C(C=C1)[C@H](COC2=CC3=C(C=C2)NC(=O)N3)NC(=O)C4=CC=CN(C4=O)CC5=CC(=C(C=C5)F)F
Summary of the method: (§1)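 Dounce homogenisation of K562 pellets in PBS pH 7.4 with 1 mM MgCl2 produced a crude extract, used at 1 mg/mL protein. Exposure to 10 μM compound lasted 30 min, and aliquots were then heated for 3 min across 48°C-58°C, pooled and brought to 0.5% NP-40 at 4°C. The supernatant after 21,000xg for 90 min was quantified by TMTpro 16plex LC-MS/MS with channel sums equalised. Duplicate values are given as log-two fold change in thermal stability relative to solvent controls.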

[2] = compound: CC1=C(SC2=C1C(=N[C@H](C3=NN=C(N32)C)CC(=O)N)C4=CC=C(C=C4)Cl)C
Summary of the method: as §1

[3] = compound: CC1=C2C(=CC=C1)N=C(N(C2=O)C3=CC=CC=C3C)CN4C=NC5=C(N=CN=C54)N
Summary of the method: as §1

[4] = compound: Cc1sc2c(c1C)C(c1ccc(Cl)cc1)=N[C@@H](CC(=O)OC(C)(C)C)c1nnc(C)n1-2
Summary of the method: as §1

[5] = compound: c1ccc([C@@H]2C[C@H]2NC2CCNCC2)cc1
Summary of the method: as §1

Measured: log2 fold change

USP3 (UniProt Q9Y6I4)
inactive: [1] 0.026 | [2] 0.006 | [3] -0.056 | [4] -0.044 | [5] 0.073

WDR3 (UniProt Q9UNX4)
inactive: [1] 0.039 | [2] -0.026 | [3] 0.006 | [4] -0.014 | [5] 0.056

XPNPEP1 isoform 3 (UniProt Q9NQW7)
inactive: [1] -0.007 | [2] -0.025 | [3] 0.002 | [4] 0.044 | [5] -0.006

WDR20 isoform 7 (UniProt Q8TBZ3)
UniProt Q8TBZ3, sequence (Q8TBZ3 whole entry, looked up): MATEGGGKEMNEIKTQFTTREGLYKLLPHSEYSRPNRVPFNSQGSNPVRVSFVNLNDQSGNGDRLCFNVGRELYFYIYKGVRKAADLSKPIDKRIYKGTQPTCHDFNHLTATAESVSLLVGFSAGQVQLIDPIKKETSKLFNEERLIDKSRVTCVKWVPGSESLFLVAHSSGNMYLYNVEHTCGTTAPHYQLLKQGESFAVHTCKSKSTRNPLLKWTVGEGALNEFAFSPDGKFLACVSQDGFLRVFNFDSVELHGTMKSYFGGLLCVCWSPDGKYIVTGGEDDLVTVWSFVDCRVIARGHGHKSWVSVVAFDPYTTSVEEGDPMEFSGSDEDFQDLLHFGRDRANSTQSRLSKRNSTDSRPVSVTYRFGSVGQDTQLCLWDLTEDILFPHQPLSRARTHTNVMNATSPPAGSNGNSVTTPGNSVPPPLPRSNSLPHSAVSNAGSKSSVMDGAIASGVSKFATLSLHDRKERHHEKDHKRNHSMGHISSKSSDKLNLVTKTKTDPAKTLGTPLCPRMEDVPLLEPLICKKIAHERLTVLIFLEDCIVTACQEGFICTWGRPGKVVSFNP
inactive: [1] -0.037 | [2] -0.002 | [3] 0.035 | [4] -0.176 | [5] -0.124

ZMYND8 isoform 19 (UniProt Q9ULU4)
inactive: [1] -0.006 | [2] -0.011 | [3] 0.055 | [4] 0.011 | [5] -0.026

UNKL (UniProt E9PDK2)
inactive: [1] -0.025 | [2] 0.09 | [3] 0.249 | [4] 0.022

XPOT (UniProt O43592)
inactive: [1] -0.017 | [2] 0.008 | [3] 0.037 | [4] 0.003 | [5] 0.021

YTHDF3 (UniProt Q7Z739)
inactive: [1] -0.111 | [2] 0.021 | [3] 0.063 | [4] -0.01 | [5] -0.018

WDR41 (UniProt Q9HAD4)
inactive: [1] 0.043 | [2] 0.013 | [3] 0.02 | [4] -0.047 | [5] -0.012

VAV3 isoform 4 (UniProt Q9UKW4)
inactive: [1] 0.089 | [2] -0.012 | [3] 0.096 | [4] 0.001 | [5] -0.391

VPS33A (UniProt Q96AX1)
UniProt Q96AX1, sequence (Q96AX1 whole entry, looked up): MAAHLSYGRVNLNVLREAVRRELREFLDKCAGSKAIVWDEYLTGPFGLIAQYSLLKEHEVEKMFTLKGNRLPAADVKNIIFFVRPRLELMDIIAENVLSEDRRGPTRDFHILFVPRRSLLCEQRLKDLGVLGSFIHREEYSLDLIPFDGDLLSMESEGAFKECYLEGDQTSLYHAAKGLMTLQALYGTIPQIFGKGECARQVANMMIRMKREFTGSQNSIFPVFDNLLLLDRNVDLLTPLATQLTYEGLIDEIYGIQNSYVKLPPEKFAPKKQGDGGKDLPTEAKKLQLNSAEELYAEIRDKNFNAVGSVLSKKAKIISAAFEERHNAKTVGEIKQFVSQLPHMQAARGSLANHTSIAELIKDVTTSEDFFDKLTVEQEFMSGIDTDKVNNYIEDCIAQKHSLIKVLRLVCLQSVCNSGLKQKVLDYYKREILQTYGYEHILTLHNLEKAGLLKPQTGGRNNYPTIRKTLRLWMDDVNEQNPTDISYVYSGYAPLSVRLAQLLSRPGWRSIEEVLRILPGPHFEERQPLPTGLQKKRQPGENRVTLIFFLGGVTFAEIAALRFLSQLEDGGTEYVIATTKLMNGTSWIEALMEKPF
inactive: [1] 0 | [2] 0.017 | [3] 0.014 | [4] -0.013 | [5] -0.01

VRK1 (UniProt Q99986)
UniProt Q99986, sequence (Q99986 whole entry, looked up): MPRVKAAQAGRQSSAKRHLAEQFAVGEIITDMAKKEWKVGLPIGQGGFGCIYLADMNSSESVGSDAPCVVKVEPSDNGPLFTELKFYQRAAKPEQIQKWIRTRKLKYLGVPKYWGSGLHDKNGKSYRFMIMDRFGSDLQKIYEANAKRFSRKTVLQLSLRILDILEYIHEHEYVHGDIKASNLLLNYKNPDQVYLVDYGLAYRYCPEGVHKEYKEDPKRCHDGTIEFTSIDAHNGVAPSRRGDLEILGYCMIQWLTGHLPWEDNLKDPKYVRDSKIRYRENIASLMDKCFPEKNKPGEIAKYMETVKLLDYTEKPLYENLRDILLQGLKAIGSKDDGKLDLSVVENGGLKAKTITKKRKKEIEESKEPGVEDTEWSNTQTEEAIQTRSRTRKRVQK
inactive: [1] -0.002 | [2] 0.017 | [3] 0.023 | [4] -0.005 | [5] 0.034

VPS13C (UniProt Q709C8)
inactive: [1] -0.111 | [2] -0.002 | [3] 0.061 | [4] 0.018 | [5] 0.008

ZNF217 (UniProt O75362)
UniProt O75362, sequence (O75362 whole entry, looked up): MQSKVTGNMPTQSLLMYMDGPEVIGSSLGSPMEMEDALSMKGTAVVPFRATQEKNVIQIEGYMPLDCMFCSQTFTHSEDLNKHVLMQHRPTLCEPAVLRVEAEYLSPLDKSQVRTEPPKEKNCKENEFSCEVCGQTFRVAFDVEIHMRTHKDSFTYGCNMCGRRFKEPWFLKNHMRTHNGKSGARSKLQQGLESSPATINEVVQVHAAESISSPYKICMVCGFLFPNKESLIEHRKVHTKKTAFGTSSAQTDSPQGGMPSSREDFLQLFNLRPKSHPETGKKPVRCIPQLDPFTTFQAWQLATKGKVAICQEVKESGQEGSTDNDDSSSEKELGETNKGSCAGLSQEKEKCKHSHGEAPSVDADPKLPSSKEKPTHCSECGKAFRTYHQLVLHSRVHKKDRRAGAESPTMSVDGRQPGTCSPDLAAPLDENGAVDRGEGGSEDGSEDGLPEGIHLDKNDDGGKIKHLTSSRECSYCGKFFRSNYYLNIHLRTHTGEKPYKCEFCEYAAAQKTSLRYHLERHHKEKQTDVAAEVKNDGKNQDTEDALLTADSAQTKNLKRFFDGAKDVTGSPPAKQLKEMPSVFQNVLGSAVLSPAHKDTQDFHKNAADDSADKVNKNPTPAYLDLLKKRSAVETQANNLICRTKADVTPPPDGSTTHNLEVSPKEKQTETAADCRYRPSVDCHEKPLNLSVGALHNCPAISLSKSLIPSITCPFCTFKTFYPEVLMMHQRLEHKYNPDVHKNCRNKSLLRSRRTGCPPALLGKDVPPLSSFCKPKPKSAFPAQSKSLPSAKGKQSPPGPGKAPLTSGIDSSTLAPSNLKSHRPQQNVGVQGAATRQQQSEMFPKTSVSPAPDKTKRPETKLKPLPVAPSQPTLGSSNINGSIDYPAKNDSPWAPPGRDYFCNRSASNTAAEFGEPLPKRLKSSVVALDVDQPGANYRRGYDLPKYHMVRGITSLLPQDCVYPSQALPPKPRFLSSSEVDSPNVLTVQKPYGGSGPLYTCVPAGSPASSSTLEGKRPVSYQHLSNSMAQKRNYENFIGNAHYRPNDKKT
inactive: [1] -0.037 | [2] 0.075 | [3] 0.129 | [4] 0.053 | [5] 0

WDR77 (UniProt Q9BQA1)
UniProt Q9BQA1, sequence (Q9BQA1 whole entry, looked up): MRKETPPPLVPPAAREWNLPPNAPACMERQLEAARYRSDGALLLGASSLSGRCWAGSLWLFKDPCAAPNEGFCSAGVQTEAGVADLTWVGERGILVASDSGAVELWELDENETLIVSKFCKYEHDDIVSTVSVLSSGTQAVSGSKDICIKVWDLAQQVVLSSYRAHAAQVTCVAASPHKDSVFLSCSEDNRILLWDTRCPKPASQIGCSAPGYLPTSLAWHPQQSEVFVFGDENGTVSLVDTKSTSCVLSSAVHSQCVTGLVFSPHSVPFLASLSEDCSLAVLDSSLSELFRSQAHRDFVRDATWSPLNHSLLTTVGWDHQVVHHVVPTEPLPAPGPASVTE
inactive: [1] 0.02 | [2] 0.012 | [3] 0.012 | [4] 0.006 | [5] 0.006

YME1L1 (UniProt Q96TA2)
UniProt Q96TA2, sequence (Q96TA2 whole entry, looked up): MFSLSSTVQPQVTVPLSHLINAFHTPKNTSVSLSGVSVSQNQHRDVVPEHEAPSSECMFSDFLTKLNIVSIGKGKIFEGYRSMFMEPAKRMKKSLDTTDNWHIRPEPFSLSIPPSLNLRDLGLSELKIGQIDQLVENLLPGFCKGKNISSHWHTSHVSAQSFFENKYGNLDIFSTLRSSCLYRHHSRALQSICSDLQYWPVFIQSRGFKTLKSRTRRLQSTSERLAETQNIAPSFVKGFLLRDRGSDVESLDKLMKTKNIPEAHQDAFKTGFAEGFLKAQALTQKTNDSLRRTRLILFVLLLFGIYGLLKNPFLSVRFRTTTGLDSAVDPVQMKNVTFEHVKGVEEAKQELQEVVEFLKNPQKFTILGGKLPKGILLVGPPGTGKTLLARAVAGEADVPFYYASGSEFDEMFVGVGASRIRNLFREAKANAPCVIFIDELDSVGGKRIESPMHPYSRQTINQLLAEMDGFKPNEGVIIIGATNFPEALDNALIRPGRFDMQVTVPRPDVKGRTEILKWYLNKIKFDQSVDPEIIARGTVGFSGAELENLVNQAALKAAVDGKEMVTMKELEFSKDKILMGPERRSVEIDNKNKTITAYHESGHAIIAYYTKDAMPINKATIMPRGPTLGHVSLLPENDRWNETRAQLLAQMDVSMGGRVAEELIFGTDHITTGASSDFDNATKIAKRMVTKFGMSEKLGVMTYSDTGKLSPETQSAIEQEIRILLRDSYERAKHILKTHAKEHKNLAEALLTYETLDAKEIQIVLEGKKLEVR
inactive: [1] 0.004 | [2] -0.021 | [3] 0.032 | [4] -0.008 | [5] 0.002

ZDHHC18 (UniProt Q9NUE0)
UniProt Q9NUE0, sequence (Q9NUE0 whole entry, looked up): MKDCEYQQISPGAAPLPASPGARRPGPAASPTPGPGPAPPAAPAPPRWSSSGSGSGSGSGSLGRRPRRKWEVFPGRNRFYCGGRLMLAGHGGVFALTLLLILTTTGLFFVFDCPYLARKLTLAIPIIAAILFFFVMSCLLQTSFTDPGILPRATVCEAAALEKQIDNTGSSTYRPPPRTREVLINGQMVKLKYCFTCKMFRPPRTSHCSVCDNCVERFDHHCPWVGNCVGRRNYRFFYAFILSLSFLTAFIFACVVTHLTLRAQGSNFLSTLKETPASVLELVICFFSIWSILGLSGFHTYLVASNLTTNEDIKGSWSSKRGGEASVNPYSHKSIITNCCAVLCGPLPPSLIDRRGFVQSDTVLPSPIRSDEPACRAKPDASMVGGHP
inactive: [1] 0.103 | [2] 0.115 | [3] 0.075 | [4] -0.072 | [5] 0.043

WEE1 (UniProt P30291)
inactive: [1] -0.002 | [2] -0.099 | [3] -0.047 | [4] 0.03

VASP (UniProt P50552)
UniProt P50552, sequence (P50552 whole entry, looked up): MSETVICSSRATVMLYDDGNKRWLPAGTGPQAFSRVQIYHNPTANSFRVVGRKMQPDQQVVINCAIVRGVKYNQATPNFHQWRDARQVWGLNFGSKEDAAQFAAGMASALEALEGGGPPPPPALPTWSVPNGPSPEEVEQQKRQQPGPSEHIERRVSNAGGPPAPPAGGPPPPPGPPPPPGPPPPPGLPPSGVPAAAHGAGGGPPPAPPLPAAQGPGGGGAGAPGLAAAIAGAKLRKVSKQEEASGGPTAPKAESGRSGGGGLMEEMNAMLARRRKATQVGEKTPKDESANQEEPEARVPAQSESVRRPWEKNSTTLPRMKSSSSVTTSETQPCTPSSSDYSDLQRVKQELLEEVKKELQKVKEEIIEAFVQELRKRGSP
inactive: [1] -0.005 | [2] 0.006 | [3] 0.008 | [4] -0.052 | [5] 0.017

VAMP2 (UniProt P63027)
inactive: [1] -0.045 | [2] -0.053 | [3] -0.024 | [4] 0.014 | [5] 0.081

URGCP (UniProt Q8TCY9)
inactive: [1] 0.003 | [2] 0.036 | [3] 0.044 | [4] 0.047

ZNHIT6 (UniProt Q9NWK9)
UniProt Q9NWK9, sequence (Q9NWK9 whole entry, looked up): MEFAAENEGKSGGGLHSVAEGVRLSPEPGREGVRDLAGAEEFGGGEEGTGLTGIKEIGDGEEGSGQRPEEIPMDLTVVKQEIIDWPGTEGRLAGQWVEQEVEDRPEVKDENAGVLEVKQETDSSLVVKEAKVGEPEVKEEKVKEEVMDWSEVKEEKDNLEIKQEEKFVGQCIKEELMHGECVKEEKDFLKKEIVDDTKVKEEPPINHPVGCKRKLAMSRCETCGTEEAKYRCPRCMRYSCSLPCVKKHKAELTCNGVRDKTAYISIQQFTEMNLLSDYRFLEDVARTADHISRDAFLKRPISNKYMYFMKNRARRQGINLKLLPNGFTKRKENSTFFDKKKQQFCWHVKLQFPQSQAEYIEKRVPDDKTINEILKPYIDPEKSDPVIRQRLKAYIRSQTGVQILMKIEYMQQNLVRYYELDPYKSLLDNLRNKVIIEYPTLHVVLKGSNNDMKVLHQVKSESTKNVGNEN
inactive: [1] 0.106 | [2] -0.063 | [3] 0.013 | [4] 0.089 | [5] 0.008

ZFYVE19 isoform 3 (UniProt Q96K21)
inactive: [1] 0.062 | [2] -0.075

UXT isoform 2 (UniProt Q9UBK9)
inactive: [1] 0.033 | [2] 0.026 | [3] 0.008 | [4] -0.053 | [5] -0.071

WDHD1 (UniProt O75717)
inactive: [1] 0.018 | [2] -0.011 | [3] -0.017 | [4] 0.011 | [5] 0.067
